GALK inhibitor: blocks human galactokinase activity; actives 0.007% (n = 270,000); AID 1868; P51570; Potency, µM (series often up to 57.5 µM), usual class: inhibitors; Purified GALK, Kinase-Glo residual ATP luminescence
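Kinase-Glo Plus luminescence measured ATP left after a 1 h room-temperature reaction. The reaction used 5 nM GALK, 100 uM galactose and 35 uM ATP at pH 8.0 (20 mM HEPES, 5 mM MgCl2, 60 mM NaCl, 1 mM DTT, 0.01% BSA).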
FBPA coupling cs: inhibits coupling enzyme system, counter-screen for aldolase hits. coupling enzyme system counterscreen, AmpLite Red fluorescence. activity change, negative = inhibition, % at 58.2 µM, hits read low. actives 0.67% (n = 290,000). AID 2472; in the data active = activity change below about -30%
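Activity here indicates interference with the coupling reaction, not aldolase inhibition. Compounds at 57.5 uM final met coupling enzymes for 10 min at RT; substrate and AmpLite Red detection followed, with a 525/598 nm fluorescence read after 20 min.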
RORgamma inh: ROR gamma (mouse) transcription inhibition; P51450; Drosophila S2 Gal4-RORgamma UAS-luciferase reporter, 20 h; Potency, µM (series often up to 53.6 µM), most hits filed as inhibitors; actives 5.4% (n = 310,000); AID 2551; also: nearly all actives have a fitted effect of over 60% in size
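Compounds are pin-transferred onto Drosophila Schneider cells expressing a copper-inducible Gal4–ROR gamma transactivation domain fusion. After 1 hr, copper sulfate is added to 700 uM final; luciferase is read 20 hr later.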
VP16 counter: counter-screen for ROR gamma inhibitors: Gal4-VP16 reporter; Drosophila S2 Gal4-VP16 UAS-luciferase, luminescence, 20 h; Potency, µM (titrated, usually from 53.6 µM), most hits filed as inhibitors; actives 3.5% (n = 310,000); AID 2546;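 also: Gal4-VP16 expression switched on by copper sulfate through the metallothionein promoter; nearly all actives have a fitted effect of over 50% in size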
TrxR1 substrate: substrates of rat thioredoxin reductase 1; O89049; purified TrxR1 substrate turnover, NADPH consumption readout; Potency, µM (highest dose often 114 µM); actives 0.01% (n = 390,000); AID 588456; also: nearly all actives have a fitted effect of over 50% in size
Target sequence (O89049 whole entry, looked up): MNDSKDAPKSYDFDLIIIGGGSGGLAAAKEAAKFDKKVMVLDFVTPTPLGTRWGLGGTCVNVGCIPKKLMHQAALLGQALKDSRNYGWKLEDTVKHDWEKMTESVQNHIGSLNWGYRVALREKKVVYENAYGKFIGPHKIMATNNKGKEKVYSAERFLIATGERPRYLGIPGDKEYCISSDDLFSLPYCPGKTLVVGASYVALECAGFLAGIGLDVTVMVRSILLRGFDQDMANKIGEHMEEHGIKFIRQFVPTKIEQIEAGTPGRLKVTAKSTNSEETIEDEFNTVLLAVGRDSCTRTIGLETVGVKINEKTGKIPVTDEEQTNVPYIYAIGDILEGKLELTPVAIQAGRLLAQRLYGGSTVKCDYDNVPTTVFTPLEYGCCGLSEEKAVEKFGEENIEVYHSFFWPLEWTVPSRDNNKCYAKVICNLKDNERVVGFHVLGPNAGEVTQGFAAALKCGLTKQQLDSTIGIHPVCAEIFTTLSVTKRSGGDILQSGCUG
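Rat TrxR1, dispensed at 90 nM, was prereduced with 400 uM NADPH (final) for 5 min at ~22 deg C, then incubated with compound 15 min before 400 uM selenite. A first-read NADPH fluorescence drop versus no-compound background flagged substrates.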
TrxR1 inh: blocks rat thioredoxin reductase 1 | O89049 | recombinant rTrxR1, NADPH fluorescence consumption, selenite substrate | Potency, µM (top dose mostly 114 µM), most hits filed as inhibitors | actives 1% (n = 390,000) | AID 588453; also: nearly all actives have a fitted effect of over 65% in size
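Rat TrxR1 (90 nM in the dispensed reagent) was pre-reduced with 400 uM NADPH for 5 min at room temperature, then incubated with compound for 15 min. After 400 uM selenite was added, NADPH fluorescence (Ex 340/Em 450 nm) was followed for 8 min.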
Of the large screens only hits and unclear results are named; the others gave an inactive call. Sampled rows, rich in hits. Any-hit rate of the full collection: about 5.9%. Unless noted, calls follow the shape of the dose curve; as a rule, active = well fitted curve in the direction sought with a large enough effect; inconclusive = small, poorly fitted or top-dose-only effect, or another doubt; inactive = no such curve, though single readings can be large; an effect the other way counts as inactive or inconclusive.

C=CCn1c(-c2ccc(OC)cc2)nc2ccccc21	RORgamma inh inconclusive
Cc1ccc2nc(C3CCCN(C(=S)Nc4cccc(C)c4C)C3)[nH]c2c1 (stereo unspecified)	RORgamma inh 11µM, VP16 counter inconclusive
Cc1ccc(C(=O)N/N=C\c2ccc([N+](=O)[O-])o2)cn1	RORgamma inh inconclusive, VP16 counter inconclusive, TrxR1 inh inconclusive
COc1ccccc1CNCC(O)(c1ccc(F)cc1)c1ccc(F)cc1	none
O=C(NCCc1cscn1)C1CCC(=O)N(Cc2ccc(Cl)cc2)C1 (stereo unspecified)	RORgamma inh 20µM, VP16 counter inconclusive (no result: FBPA coupling cs)
CC1CCN(C(=O)c2ccc(S(=O)(=O)Cc3cccc(F)c3)c([N+](=O)[O-])c2)CC1	TrxR1 inh inconclusive
NC(=O)c1ccccc1N/C=C/C(=O)c1ccc(Cl)cc1	RORgamma inh 1.4µM, VP16 counter 1.6µM
CCOC(=O)c1cc(-c2ccc(OC)cc2)nn1-c1ccccc1C(=O)O	none
CC(C)NC(=O)N1CCC2(CC1)CCN(C(=O)c1csnn1)CC2	none (no result: GALK inhibitor, TrxR1 substrate, TrxR1 inh)
CCOC(=O)N/N=C/c1ccc(N(CC)CC)cc1O	RORgamma inh inconclusive, VP16 counter inconclusive
Cc1ccc(S(=O)(=O)NNC(=S)Nc2cccc(C)c2C)cc1	RORgamma inh 5.01µM, VP16 counter inconclusive
CCOC(=O)c1ccc(NC(=O)C2CCCN(c3cnccn3)C2)cc1 (stereo unspecified)	none
Cc1ccc(S(=O)(=O)N2CCN(c3nc(-c4ccncc4)nc4ccccc34)CC2)cc1	TrxR1 inh 45µM (no result: GALK inhibitor, FBPA coupling cs, RORgamma inh, VP16 counter)
O=C(O)c1ccc(NC2=Nc3cccc4cccc2c34)cc1	none (no result: GALK inhibitor)
O=C(NC(=S)Nc1cccc(NC(=O)c2ccc(Cl)cc2Cl)c1)c1cccs1	RORgamma inh 20µM, VP16 counter 11.2µM
Cc1cc2nc(-c3cccnc3SCC(=O)NCc3ccco3)[nH]c2cc1C	RORgamma inh 11.2µM, VP16 counter 12.6µM
COc1ccc(S(=O)(=O)N(CCc2ccccc2)CC(=O)Nc2ccc(C)c(C)c2)cc1OC	none (no result: GALK inhibitor, FBPA coupling cs, RORgamma inh, VP16 counter)
C=CCn1c(C)c(C(C)=O)c(N2CCN(C(c3ccccc3)c3ccccc3)CC2)nc1=S	RORgamma inh 18µM, VP16 counter inconclusive
COc1ccc(-n2c(=S)[nH]c3c(oc4ccccc43)c2=O)cc1	RORgamma inh 2.8µM, VP16 counter 4.5µM
COc1ccccc1-c1nc(=S)c(C(C)=O)c(C)[nH]1	RORgamma inh 5.6µM, VP16 counter inconclusive
COC(C[C@H]1O[C@H]1C(=O)[C@H](C)OCc1ccccc1)OC	none (no result: GALK inhibitor, FBPA coupling cs, RORgamma inh, VP16 counter)
C=CCSc1cc(C)nc2c(-c3ccccc3)cnn12	RORgamma inh 10µM, VP16 counter inconclusive
CCn1c(=S)[nH]c2cc(C(=O)OC)ccc2c1=O	RORgamma inh 13µM, VP16 counter 11µM
CCOc1ccccc1NC(=O)c1nc(S(=O)(=O)Cc2ccccc2F)ncc1Cl	TrxR1 inh inconclusive (no result: GALK inhibitor, FBPA coupling cs, RORgamma inh, VP16 counter)
Cc1ccc(C)c(N2CCN(C(=S)Nc3ccc4nc(N5CCOCC5)cc(C)c4c3)CC2)c1	RORgamma inh 5.62µM, VP16 counter inconclusive
Cc1ccc(NC(=O)C2CCN(S(=O)(=O)c3ccc4c(c3)NC(=O)C(C)S4)CC2)cc1Cl (stereo unspecified)	RORgamma inh inconclusive, VP16 counter 7.1µM (no result: FBPA coupling cs)
CCCCc1ccc(/C(C)=N/Nc2cc(N3CCOCC3)nc(C)n2)cc1	RORgamma inh 13µM, VP16 counter inconclusive
CCc1cc2cc(C)cc(C)c2nc1SCC(=O)Nc1cc(C)on1	none
Cc1cccc(N2CCN(C(=O)c3ccc(CNc4c(N5CCC(C)CC5)c(=O)c4=O)cc3)CC2C)c1 (stereo unspecified)	none
N#C/C(=C(/O)c1ccc(Cl)c([N+](=O)[O-])c1)c1nc2ccccc2[nH]1	RORgamma inh 13µM, VP16 counter inconclusive
O=S(=O)(c1cc(F)ccc1F)N1CCN(c2ncnc3ccccc23)CC1	none (no result: GALK inhibitor, FBPA coupling cs, RORgamma inh, VP16 counter)
S=C(NCc1ccco1)Nc1cccc(Cl)c1Cl	none
CC(=O)Nc1nc(NC(=O)C(Cl)(Cl)Cl)n(-c2ccccc2)n1	RORgamma inh 7.1µM, VP16 counter 13µM
CCOC(=O)c1sc(NC(=O)c2ccc(S(=O)(=O)N(C)C)cc2)nc1C	RORgamma inh 0.251µM
CCCN(CCC)CCCOC(=O)c1ccc(Cl)cc1Cl	none
CCCC(O)(CCN1CCCCC1)c1ccc(OCC)cc1 (stereo unspecified)	TrxR1 inh 50µM
CCN(CC(=O)Nc1cc(Cl)ccc1C)C(=O)Cc1sc(C)nc1-c1ccc(F)cc1	none (no result: GALK inhibitor, FBPA coupling cs, RORgamma inh, VP16 counter)
COc1ccc(-n2c(SCC(=O)N3CCOCC3)nc(O)cc2=O)cc1	RORgamma inh 11µM (no result: FBPA coupling cs)
C/C(=N\NC(=O)c1ccccc1C)c1cccc([N+](=O)[O-])c1	none
CCN(CC)C(=O)c1[nH]cnc1C(=O)Nc1cccc(C)c1	TrxR1 inh inconclusive (no result: GALK inhibitor, FBPA coupling cs, RORgamma inh, VP16 counter)
CC(C)(C)OC(=O)N[C@@H](Cc1ccccc1)c1nnc(SCC(N)=O)o1	none
Cn1c(SCC(=O)c2ccc(-c3ccccc3)cc2)nnc1-c1ccco1	none
CCOC(=O)C/C(C)=N/NC(=O)C1CC1(c1ccccc1)c1ccccc1 (stereo unspecified)	RORgamma inh 10µM, VP16 counter inconclusive, TrxR1 inh inconclusive
Cc1ccc(NC(=O)CN(C)Cc2ccc(Cl)cc2)cc1	none
Cc1cc(C(=O)CSc2nc(N)cc(=O)[nH]2)c(C)n1-c1ccc(OC(F)F)cc1	VP16 counter 10µM
CO[C@H]1C=CO[C@@]2(C)Oc3c(C)c(O)c4c(O)c(c(C=NN5CCN(C)CC5)c(O)c4c3C2=O)NC(=O)C(C)=CC=C[C@H](C)[C@H](O)[C@@H](C)[C@@H](O)[C@@H](C)[C@H](OC(C)=O)[C@@H]1C	FBPA coupling cs -51
COc1ccccc1NC(=S)NC1CCCC1	none (no result: GALK inhibitor, FBPA coupling cs, RORgamma inh, VP16 counter)
Cc1ccc(/C=N/n2c(-c3ccco3)n[nH]c2=S)cc1	RORgamma inh 7.1µM, VP16 counter inconclusive, TrxR1 inh inconclusive
CCC(CC)N1CCN(S(=O)(=O)c2ccc(OC)cc2)CC1	none
CCCNC(=O)c1ccccc1NC(=O)c1nsc2ccccc12	none (no result: GALK inhibitor, FBPA coupling cs, RORgamma inh, VP16 counter)
CCCc1cc(=O)[nH]c(SCC(=O)c2cc(C)n(-c3cc(C)on3)c2C)n1	none
O=C(NC(=S)Nc1ccccn1)c1cccc([N+](=O)[O-])c1	RORgamma inh 3.55µM, VP16 counter inconclusive
O=C(CSc1nc2ccccc2c(=O)n1CCCN1CCOCC1)NC12CC3CC(CC(C3)C1)C2	RORgamma inh 14µM
CCOc1ccc(CN2C(=O)c3ccccc3Sc3ccc(C(=O)NCCc4ccccc4)cc32)cc1	none (no result: GALK inhibitor, FBPA coupling cs, RORgamma inh, VP16 counter)
CC(=O)/C(N)=N/Nc1cccc(Cl)c1	none
CCOC(=O)c1c(C)oc2c1c(C=NCc1ccccn1)c(O)c1ccccc12	FBPA coupling cs -53, RORgamma inh 6.3µM, VP16 counter inconclusive

Screening results (PubChem BioAssay)
